Source: the supplement of paper PMC9844399
Where a name gives a salt, the structure may show the parent alone. A number with no mark means an inactive call.

The compounds below were run on HeLa (assay: MALAT1 nuclear FISH intensity, robust Z-score vs DMSO; higher = more nuclear MALAT1 lncRNA, active = -3 or less). Settings: 10 µM; 6 h.
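Note: High-content confocal imaging of branched-DNA amplified FISH in 384-well plates, Hoechst-defined nuclei, score is well value minus plate DMSO median over DMSO robust SD, four wells per compound.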

| SMILES | MALAT1 nuclear FISH intensity |
| --- | --- |
| Cc1coc2c1C(=O)C(=O)c1c-2ccc2c1CCCC2(C)C [Tanshinone IIA] | -0.607 |
| COC(=O)N[C@H](C(=O)N[C@@H](Cc1ccccc1)[C@@H](O)CN(Cc1ccc(-c2ccccn2)cc1)NC(=O)[C@@H](NC(=O)OC)C(C)(C)C)C(C)(C)C [Atazanavir] | -1.58 |
| S=c1[nH]cnc2nc[nH]c12 [Mercaptopurine Hydrate] | -0.672 |
| CO[C@H]1C[C@@H]2CC[C@@H](C)[C@@](O)(O2)C(=O)C(=O)N2CCCC[C@H]2C(=O)O[C@H]([C@H](C)C[C@@H]2CC[C@@H](OC(=O)C(C)(CO)CO)[C@H](OC)C2)CC(=O)[C@H](C)/C=C(\C)[C@@H](O)[C@@H](OC)C(=O)[C@H](C)C[C@H](C)/C=C/C=C/C=C/1C [Temsirolimus] | 1.29 |
| CO[C@@]1(NC(=O)C2SC(=C(C(N)=O)C(=O)O)S2)C(=O)N2C(C(=O)O)=C(CSc3nnnn3C)CS[C@@H]21 (stereo partly drawn) [Cefotetan Disodium] | 0.0769 |
| NCCc1ccc(O)c(O)c1 | -0.825 |
| COc1ccc2c(c1)CCC1C2CCC2(C)C(NCCCCCCN3C(=O)C=CC3=O)CCC12 (stereo not drawn) | -0.795 |
| Cc1occc(=O)c1O [Maltol] | -0.567 |
| CCCC(CCC)C(=O)O [Sodium Valproate] | -0.236 |
| CN(C)CCCOc1nn(Cc2ccccc2)c2ccccc12 [Benzydamine hydrochloride] | -0.28 |
| CCCCc1nc(Cl)c(CO)n1Cc1ccc(-c2ccccc2-c2nnn[nH]2)cc1 [Losartan potassium] | -1.57 |
| CCC[C@H](N[C@H]1CCc2cc(F)cc(F)c2C1)C(=O)Nc1cn(C(C)(C)CNCC(C)(C)C)cn1 | -0.158 |
| COc1cc2c(cc1OC)-c1c/c(=N\c3c(C)cc(C)cc3C)n(C)c(=O)n1CC2 [Trequinsin] | -1.6 |
| COCCCCCCCCCCCC(=O)O [12-Methoxydodecanoic acid] | -0.53 |
| CC/C=C\C/C=C\C/C=C\CCCCCCCC(=O)O [Linolenic acid (18:3 n-3)] | 0.533 |
| OCCN1C[C@H](O)[C@@H](O)[C@H](O)[C@H]1CO [Miglitol] | -0.603 |
| CCCCC/C=C\C\C=C/C=C/C=C/CC(=O)CCCC(=O)O [5-Ketoeicosatetraenoic acid] | -1.29 |
| CC[C@H](C)[C@H](N)C1=N[C@H](C(=O)N[C@@H](CC(C)C)C(=O)N[C@H](CCC(=O)O)C(=O)N[C@H](C(=O)N[C@H]2CCCCNC(=O)[C@H](CC(N)=O)NC(=O)[C@@H](CC(=O)O)NC(=O)[C@H](Cc3cnc[nH]3)NC(=O)[C@@H](Cc3ccccc3)NC(=O)[C@H]([C@@H](C)CC)NC(=O)[C@@H](CCCN)NC2=O)[C@@H](C)CC)CS1 [Bacitracin] | -0.21 |
| CN(C)CCC(c1ccc(Cl)cc1)c1ccccn1 (stereo not drawn) [Chlorpheniramine Maleate] | -0.0115 |
| COc1cc(Br)c(Nc2nc(-c3c(C)nc4ncccn34)cs2)c(Br)c1 | 4.09 |
| Nc1ncn([C@@H]2O[C@H](CO)[C@@H](O)[C@H]2O)c(=O)n1 [Azacitidine] | -0.358 |
| CC(C)(Oc1ccc(CCNC(=O)c2ccc(Cl)cc2)cc1)C(=O)O [bezafibrate] | 0.066 |
| COC(=O)C1=C(C)NC(C)=C(C(=O)OCCCN2CCC(c3ccccc3)(c3ccccc3)CC2)[C@H]1c1cccc([N+](=O)[O-])c1 [Niguldipine] | 2.46 |
| C#C[C@]1(O)CC[C@H]2[C@@H]3CCc4cc(O)ccc4[C@H]3CC[C@@]21C [Ethinyl estradiol] | 0.718 |
| CC(/C=C/c1cccc(Oc2ccc(F)cc2)c1)N(O)C(N)=O (stereo not drawn) | -1.61 |
| COCCCC/C(=N\OCCN)c1ccc(C(F)(F)F)cc1 [Fluvoxamine Maleate] | -0.93 |
| CCC[C@@H]1C[C@@H](C(=O)N[C@@H]([C@H]2O[C@H](SC)[C@H](O)[C@@H](O)[C@H]2O)[C@H](C)Cl)N(C)C1 | 0.492 |
| CC[C@@H]([C@H](C)O)n1ncn(-c2ccc(N3CCN(c4ccc(OC[C@@H]5CO[C@@](Cn6cncn6)(c6ccc(F)cc6F)C5)cc4)CC3)cc2)c1=O [Posaconazole] | -0.761 |
